BAZ2B block = BAZ2B (human) inhibition | 360,000 compounds, 4.4% hits | AlphaScreen BAZ2B-H3K14Ac peptide displacement | Q9UIF8 | Potency, µM (doses to about 114 µM), usual class: inhibitors; note: nearly all actives have a fitted effect of over 60% in size
Target sequence (Q9UIF8 whole entry, looked up): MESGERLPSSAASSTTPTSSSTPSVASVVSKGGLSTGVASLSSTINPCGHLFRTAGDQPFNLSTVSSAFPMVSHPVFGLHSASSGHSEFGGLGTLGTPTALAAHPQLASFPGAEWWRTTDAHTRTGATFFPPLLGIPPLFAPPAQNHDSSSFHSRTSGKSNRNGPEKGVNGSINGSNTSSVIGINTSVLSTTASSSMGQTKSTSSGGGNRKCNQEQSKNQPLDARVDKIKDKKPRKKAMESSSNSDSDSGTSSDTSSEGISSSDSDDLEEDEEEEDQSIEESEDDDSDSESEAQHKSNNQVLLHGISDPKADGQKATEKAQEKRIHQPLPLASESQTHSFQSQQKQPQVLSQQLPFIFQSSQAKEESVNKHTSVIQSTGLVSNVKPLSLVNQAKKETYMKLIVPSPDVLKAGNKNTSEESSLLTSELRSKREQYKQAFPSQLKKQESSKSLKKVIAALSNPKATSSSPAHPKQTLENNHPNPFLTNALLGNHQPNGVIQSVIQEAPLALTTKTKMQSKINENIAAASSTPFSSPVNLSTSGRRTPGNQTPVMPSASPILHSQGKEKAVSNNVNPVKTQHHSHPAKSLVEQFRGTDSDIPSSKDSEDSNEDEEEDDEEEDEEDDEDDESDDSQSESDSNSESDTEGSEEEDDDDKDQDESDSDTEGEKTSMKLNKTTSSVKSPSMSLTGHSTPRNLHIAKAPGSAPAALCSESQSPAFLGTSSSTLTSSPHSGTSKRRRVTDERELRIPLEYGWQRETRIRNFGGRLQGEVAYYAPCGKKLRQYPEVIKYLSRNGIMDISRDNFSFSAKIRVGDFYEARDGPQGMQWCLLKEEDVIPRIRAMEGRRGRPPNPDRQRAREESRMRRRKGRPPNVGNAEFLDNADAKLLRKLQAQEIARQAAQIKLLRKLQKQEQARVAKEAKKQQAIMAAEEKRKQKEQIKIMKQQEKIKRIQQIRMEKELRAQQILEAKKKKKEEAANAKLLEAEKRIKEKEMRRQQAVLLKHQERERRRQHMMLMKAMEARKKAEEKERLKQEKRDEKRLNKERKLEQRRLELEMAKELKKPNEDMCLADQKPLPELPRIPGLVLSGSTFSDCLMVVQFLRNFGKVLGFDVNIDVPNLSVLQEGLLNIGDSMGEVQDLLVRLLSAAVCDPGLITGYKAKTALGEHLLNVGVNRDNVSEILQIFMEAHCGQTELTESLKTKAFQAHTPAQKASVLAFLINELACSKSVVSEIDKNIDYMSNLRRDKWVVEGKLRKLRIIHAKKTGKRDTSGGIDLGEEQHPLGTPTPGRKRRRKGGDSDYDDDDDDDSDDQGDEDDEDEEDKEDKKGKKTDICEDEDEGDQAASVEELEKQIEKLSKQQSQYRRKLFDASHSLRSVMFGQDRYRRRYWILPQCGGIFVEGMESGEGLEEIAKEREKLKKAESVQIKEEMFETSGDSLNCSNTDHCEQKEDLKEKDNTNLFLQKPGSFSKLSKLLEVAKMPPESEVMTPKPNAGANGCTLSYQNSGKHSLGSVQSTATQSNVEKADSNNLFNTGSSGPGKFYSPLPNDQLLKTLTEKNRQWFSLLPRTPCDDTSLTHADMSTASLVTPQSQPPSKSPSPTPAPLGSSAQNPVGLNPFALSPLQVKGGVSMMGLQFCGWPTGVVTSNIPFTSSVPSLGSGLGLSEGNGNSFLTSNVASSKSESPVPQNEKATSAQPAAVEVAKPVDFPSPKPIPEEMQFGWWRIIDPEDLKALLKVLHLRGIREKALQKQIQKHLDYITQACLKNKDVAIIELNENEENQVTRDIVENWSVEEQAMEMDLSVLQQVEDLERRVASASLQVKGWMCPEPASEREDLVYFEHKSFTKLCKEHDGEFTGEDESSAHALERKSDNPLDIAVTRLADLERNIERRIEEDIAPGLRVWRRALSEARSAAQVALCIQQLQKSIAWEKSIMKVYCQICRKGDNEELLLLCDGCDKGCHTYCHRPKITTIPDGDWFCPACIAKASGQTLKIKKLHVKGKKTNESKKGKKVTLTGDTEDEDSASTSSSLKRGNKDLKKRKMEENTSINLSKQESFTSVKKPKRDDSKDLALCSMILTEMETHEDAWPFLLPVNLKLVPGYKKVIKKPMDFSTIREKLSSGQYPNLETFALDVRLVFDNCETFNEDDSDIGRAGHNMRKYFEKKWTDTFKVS
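AlphaScreen displacement: compounds (up to 110uM) incubated 30 min at room temperature with a preformed 50 nM BAZ2B/50 nM biotinylated H3K14Ac peptide complex in PBS pH 7.4 with Tween-20. Donor and acceptor beads at 10 ug/mL final added, 20 min light-protected before reading.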
L3MBTL1 inh = inhibitors of human L3MBTL1. 230,000 compounds, 0.66% hits. Q9Y468. Potency, µM (highest dose often 57.1 µM), hits mostly inhibitors. AID 485360. AlphaScreen L3MBTL1–H3K9me1 peptide binding; note: nearly all actives have a fitted effect of over 60% in size
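L3MBTL1 (50 nM) pre-complexed 30 min with biotinylated H3(1-15)K9me1 peptide (75 nM), then compounds added for 30 min at room temperature; AlphaScreen streptavidin donor/nickel chelate acceptor beads (10 ug/mL final) read after 30 min dark incubation.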
JMJD2A Tudor = JMJD2A Tudor domain (human) inhibition; 390,000 compounds, 4.4% hits; O75164; AlphaScreen JMJD2A-Tudor / H3K4me3 peptide binding; Potency, µM (titrated, usually from 114 µM), most hits filed as inhibitors; AID 504339; note: nearly all actives have a fitted effect of over 50% in size
PI5P4Ka inh = blocks human PI5P4K alpha kinase activity | P48426 | PI5P4Kalpha enzyme, ADP-Glo luminescence, 60 min; stronger effect = lower value | max response, % | 330,000 compounds, 1.2% hits | AID 652105; active = max response of -50% or lower; inconclusive = between -30% and -50%; inactive = -30% or higher; note: value at the top dose of about 77 µM
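Compounds were pin-transferred onto PI5P4Kalpha and substrate in HEPES pH 7.4 buffer with EGTA, CHAPS and 5% DMSO. ATP (5 microM final) started the reaction, which ran 60 minutes at room temperature before ADP-Glo detection.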
HP1b chromo inh = blocks HP1-beta chromodomain binding to methylated histone tails; P83916; AlphaScreen HP1-beta / biotin-H3K9me3 peptide binding; Potency, µM (highest dose often 114 µM), actives largely listed as inhibitors; 390,000 compounds, 0.56% hits; AID 540317; note: nearly all actives have a fitted effect of over 70% in size
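Compound inhibition of the preformed complex between 50 nM HP1-beta and 50 nM biotinylated H3K9me3 peptide was read by AlphaScreen. Buffer was PBS pH 7.4 with 0.01% Tween-20. Incubations ran 30 min at room temperature, with 10 ug/mL donor/acceptor beads.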
G9a block = inhibitors of human histone lysine methyltransferase G9a | 350,000 compounds, 8.8% hits | AID 504332 | G9a H3K9 monomethylation, AlphaScreen, 2 h | Potency, µM (top dose mostly 102 µM), usual class: inhibitors | Q96KQ7; note: nearly all actives have a fitted effect of over 75% in size
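Chemiluminescent proximity detection of H3K9 monomethylation, read after 10 min bead incubation in the dark. Reaction: 20 nM G9a, 500 nM biotin-H3K9 peptide, 20 uM SAM cofactor, 2 h, room temperature, following 15 min enzyme-compound preincubation.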
Hits are given with their value; – = inactive; ? = inconclusive; · = not tested or not shown; ! = repeats disagree; [ ] = another dose, or the depositor's remark. Most compounds without a hit are left out; they make up all but 11% or so of the library. Unless noted, calls come from the whole dose curve; as a rule, active = well fitted inhibition curve with a large enough effect; inconclusive = small, poorly fitted or top-dose-only effect; inactive = no such curve, though single readings can be large or run the other way.

SMILES	BAZ2B block	L3MBTL1 inh	JMJD2A Tudor	PI5P4Ka inh	HP1b chromo inh	G9a block
N#CC1(c2ccccc2)CCN(C2CC(=O)N(c3ccc4c(c3)OCO4)C2=O)CC1 (stereo unspecified)	–	–	–	–	–	22µM
c1cc(CN2CC3(CCNCC3)C2)ccn1	·	·	·	·	·	–[12.7 µM]
O=C(CCN1CCCCC1)Nc1ccc(Br)cc1C(=O)c1ccccc1	–	·	–	–	–	–[2.33 µM]
CCOC(=O)NC(O)C(Cl)(Cl)Cl (stereo unspecified)	·	·	·	·	·	–[12.7 µM]
Cc1oc2cc3oc(=O)c(CCC(=O)N4CCCCC4)c(C)c3cc2c1C	–	·	–	·	–	–
CC(C)(C)c1cc(O)ccc1O	·	·	·	·	·	4.5µM
O=[N+]([O-])c1ccc(N2CCCC(C(F)(F)F)C2)c2ccncc12 (stereo unspecified)	?	·	?	–	?	50µM
O=C(CNC1CCCCC1)N1CCC2(CC1)OCCO2	?	·	3.2µM	·	?	35µM
CN1C(=O)NC(=O)/C(=C\c2ccc([N+](=O)[O-])o2)C1=O	35µM	10µM	16µM	-102	25µM	13µM
CCOc1ccc(C(C)=O)cc1Cc1c(O)[nH]c(=S)[nH]c1=O	–	–	89µM	?	?	·
O=C(Cc1ccccc1)N1CCN(Cc2c[nH]c3ccccc23)CC1	–	–	–	·	–	–
COc1cc2c(c(OC)c1OC)-c1ccc(O)c(=O)cc1[C@@H](NC(C)=O)CC2	·	–	56µM	–	–	·
Fc1ccc(C(OCCN2CCN(C/C=C/c3ccccc3)CC2)c2ccc(F)cc2)cc1	·	·	·	·	·	11.2µM
O=C1NC(=O)N(c2ccc(Br)cc2)C(=O)/C1=C/c1ccsc1	–	·	–	–	–	20µM
Clc1ccc(CCNCc2ccncc2)c(Cl)c1	50µM	·	32µM	–	–	4µM
COc1cccc(-c2cc(C(=O)Nc3cnn(Cc4ccc(Cl)cc4Cl)c3)no2)c1	–	·	–	·	–	–
O=c1c(C=NCc2cccs2)c(O)n(C2CCCCC2)c(=O)n1C1CCCCC1	–	·	–	–	–	–
CCCc1nn(C)c2c1C(c1ccncc1)C(C#N)=C(N)O2 (stereo unspecified)	–	–	–	–	–	?
Cc1ccc(N2C(=O)NC(=O)/C(=C/C=C/c3ccco3)C2=O)cc1	–	?	–	–	–	?
CC1(C)[C@@H](C=C(Cl)Cl)[C@@H]1C(=O)OCc1c(F)c(F)cc(F)c1F	·	·	·	·	·	–[12.7 µM]
CCc1ccccc1N1C(=O)CC(=O)NC1=O	–	·	–	–	–	–
O=c1[nH]c(=O)n(Cc2ccc(F)cc2)c(O)c1C=NCCCO	–	?	–	·	–	–
CC(C)c1ccc(N2C(=O)NC(=O)/C(=C/C=C/c3ccco3)C2=O)cc1	?	?	?	-66	–	50µM
Cc1ccccc1N1C(=O)CC(=O)NC1=O	–	·	–	·	–	45µM
O=[N+]([O-])c1cc2c(cc1CNCCc1ccc3c(c1)OCO3)OCO2	25µM	–	1.1µM	–	40µM	?
SMILES	BAZ2B block	L3MBTL1 inh	JMJD2A Tudor	PI5P4Ka inh	HP1b chromo inh	G9a block
CCN1C[C@]2(COC)CC[C@H](OC)[C@@]34C5C[C@@H]6[C@@H](OC)C[C@@]7(OCO[C@@]7([C@@H](O)C23)[C@@H]14)C5[C@H]6OC (stereo partly specified)	·	·	·	·	·	–
C[N+]1([O-])[C@@H]2CC[C@H]1CC(OC(=O)[C@@H](CO)c1ccccc1)C2 (stereo partly specified)	·	·	·	·	·	–[5.15 µM]
CCOc1ccc(CNCCc2ccc3c(c2)OCO3)cc1	–	–	–	–	–	–
CNC(=O)Oc1ccccc1C(=O)Nc1ccccc1	·	·	·	·	·	–[12.7 µM]
CCOc1ccc(N2C(=O)NC(=O)/C(=C\c3ccccc3[N+](=O)[O-])C2=O)cc1	–	–	–	?	–	32µM
CCN1CCN(c2cc(N3CCCC3)c(F)cc2[N+](=O)[O-])CC1	–	–	–	–	–	45µM
Nc1ccc(CCN2CCN(c3cccc(C(F)(F)F)c3)CC2)cc1	·	·	?	–	–	40µM
Cc1nnc(NC(=O)c2cccn(Cc3cccc([N+](=O)[O-])c3)c2=O)s1	–	·	–	·	–	–
O=C1NC(=O)C(=Cc2ccccc2[N+](=O)[O-])C(=O)N1	·	·	–	?	–	·
COc1cc(C=C2C(=O)NC(=O)NC2=O)ccc1O	–	–	–	–	–	–[12.7 µM]
COc1ccc(CNCCc2c(C)[nH]c3ccc(OC(F)(F)F)cc23)c(OC)c1	56µM	·	18µM	–	?	45µM

Compound activity from PubChem BioAssay.
